Measured values reported in PubChem BioAssay AID1159580 (chemical genetic matrix, 2015).
Where “and” joins values, the source holds several entries; their conditions need not be identical. Equal values may be shown once. Out of some 5,500 compounds screened, about 2,000 (36%) were called active. Another 18% or so got no clear call; they are omitted. Cut-off read from the data, not from the text of the source: active = normalized growth mostly below about 0.91 (no sharp cut-off); inconclusive = no clear call, values can overlap the other calls; inactive = mostly above about 0.92. The list shows a part of the results.

Assay: chemical genetic growth profiling, strain panel (AID 1159580);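 note: tested at 20 µM; growth read once vehicle control cultures reached saturation at 30 °C; 1 = growth at the plate median or of vehicle wells; lower values mean less growth of the strain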
Conditions: S. cerevisiae deletion strains, growth OD

Measured: normalized growth

COc1ccc(C(=O)CC(=O)O)c2c1C=CC(C)(C)O2
inactive: locus YAL021C, strain ccr4, stronger effect = lower value 1 | locus YAL026C, strain drs2, stronger effect = lower value 1 | locus YAL030W, strain snc1, stronger effect = lower value 0.992 | locus YBL061C, strain skt5, stronger effect = lower value 0.999 | locus YBR009C, strain hhf1, stronger effect = lower value 1.01 | locus YBR021W, strain FUR4, stronger effect = lower value 0.986 | locus YBR023C, strain chs3, stronger effect = lower value 1.01 | locus YBR171W, strain sec66, stronger effect = lower value 0.986 | locus YBR229C, strain ROT2, stronger effect = lower value 0.983 | locus YBR231C, strain swc5, stronger effect = lower value 0.987 | locus YBR279W, strain paf1, stronger effect = lower value 1.01 | locus YCL011C, strain gbp2, stronger effect = lower value 1.01 | locus YCL016C, strain dcc1, stronger effect = lower value 1.02 | locus YCL029C, strain bik1, stronger effect = lower value 0.997 | locus YCL061C, strain MRC1, stronger effect = lower value 1 | locus YCL069W, strain vba3, stronger effect = lower value 1.01 | locus YCR088W, strain abp1, stronger effect = lower value 0.995 | locus YDL005C, strain med2, stronger effect = lower value 0.983 | locus YDL035C, strain GPR1, stronger effect = lower value 1.02 | locus YDL040C, strain nat1, stronger effect = lower value 1 | locus YDL074C, strain BRE1, stronger effect = lower value 1 | locus YDL101C, strain DUN1, stronger effect = lower value 1.01 | locus YDL185W, strain tfp1, stronger effect = lower value 0.988 | locus YDL192W, strain arf1, stronger effect = lower value 0.996 | locus YDR001C, strain nth1, stronger effect = lower value 0.995 | locus YDR069C, strain doa4, stronger effect = lower value 0.984 | locus YDR101C, strain arx1, stronger effect = lower value 0.995 | locus YDR137W, strain rgp1, stronger effect = lower value 1.03 | locus YDR150W, strain NUM1, stronger effect = lower value 0.999 | locus YDR159W, strain sac3, stronger effect = lower value 0.956 | locus YDR162C, strain NBP2, stronger effect = lower value 1.06 | locus YDR195W, strain ref2 0.962 | locus YDR297W, strain sur2, stronger effect = lower value 0.997 | locus YDR318W, strain mcm21, stronger effect = lower value 0.997 | locus YDR334W, strain swr1, stronger effect = lower value 0.997 | locus YDR335W, strain msn5, stronger effect = lower value 1.01 | locus YDR388W, stronger effect = lower value 1.01 | locus YDR392W, strain spt3, stronger effect = lower value 0.96 | locus YDR502C, strain sam2, stronger effect = lower value 1.02 | locus YEL003W, strain gim4, stronger effect = lower value 0.999 | locus YEL037C, strain rad23, stronger effect = lower value 0.999 | locus YEL061C, strain CIN8, stronger effect = lower value 0.998 | locus YER015W, strain faa2, stronger effect = lower value 1.01 | locus YER016W, strain bim1, stronger effect = lower value 0.99 | locus YER110C, stronger effect = lower value 0.977 | locus YER111C, strain swi4, stronger effect = lower value 1 | locus YER155C, strain BEM2 (second series), stronger effect = lower value 0.99 | locus YER155C, strain BEM2, stronger effect = lower value 0.983 | locus YER167W, strain BCK2, stronger effect = lower value 0.993 | locus YFR010W, strain ubp6, stronger effect = lower value 0.994 | locus YGL078C, strain dbp3, stronger effect = lower value 0.994 | locus YGL086W, strain mad1, stronger effect = lower value 0.99 | locus YGL167C, strain pmr1, stronger effect = lower value 0.994 | locus YGL173C, strain kem1, stronger effect = lower value 0.99 | locus YGL227W, strain vid30, stronger effect = lower value 0.981 | locus YGL240W, strain doc1, stronger effect = lower value 1.02 | locus YGL248W, strain PDE1, stronger effect = lower value 1 | locus YGL253W, strain hxk2, stronger effect = lower value 1 | locus YGR078C, strain PAC10, stronger effect = lower value 1.03 | locus YGR135W, strain pre9, stronger effect = lower value 0.992 | locus YGR252W, strain gcn5, stronger effect = lower value 0.979 | locus YHR013C, strain ard1, stronger effect = lower value 1.02 | locus YHR027C, strain rpn1, stronger effect = lower value 0.982 | locus YHR030C, strain SLT2, stronger effect = lower value 0.997 | locus YHR079C, strain IRE1 (second series), stronger effect = lower value 0.991 | locus YHR079C, strain IRE1, stronger effect = lower value 0.987 | locus YHR094C, strain hxt1, stronger effect = lower value 1 | locus YHR129C, strain ARP1, stronger effect = lower value 0.998 | locus YHR142W, strain chs7, stronger effect = lower value 1 | locus YHR200W, strain rpn10, stronger effect = lower value 0.987 | locus YIL066C, strain RNR3, stronger effect = lower value 1.02 | locus YIL073C, strain SPO22, stronger effect = lower value 1.04 | locus YIL125W, strain kgd1, stronger effect = lower value 1.01 | locus YIR030C, strain dcg1, stronger effect = lower value 0.993 | locus YJL092W, strain hpr5, stronger effect = lower value 1 | locus YJL095W, strain BCK1 (second series), stronger effect = lower value 0.99 | locus YJL095W, strain BCK1, stronger effect = lower value 1.05 and 1.08 | locus YJL115W, strain asf1, stronger effect = lower value 1 | locus YJL129C, strain trk1, stronger effect = lower value 1 | locus YJL134W, strain LCB3, stronger effect = lower value 0.995 | locus YJL154C, strain vps35, stronger effect = lower value 0.996 | locus YJL164C, strain tpk1, stronger effect = lower value 1.01 | locus YJL166W, strain qcr8, stronger effect = lower value 1 | locus YJL168C, strain set2, stronger effect = lower value 0.998 | locus YJL187C, strain SWE1 (second series), stronger effect = lower value 1.02 | locus YJL187C, strain SWE1, stronger effect = lower value 1.01 | locus YJR043C, strain POL32, stronger effect = lower value 1.04 | locus YJR066W, strain TOR1, stronger effect = lower value 0.949 | locus YJR075W, strain HOC1, stronger effect = lower value 1.02 | locus YKL009W, strain mrt4, stronger effect = lower value 1.03 | locus YKL068W, stronger effect = lower value 0.992 | locus YKL085W, strain MDH1 (second series), stronger effect = lower value 1 | locus YKL085W, strain MDH1, stronger effect = lower value 1 | locus YKL160W, strain elf1, stronger effect = lower value 1.01 | locus YKL190W, strain CNB1, stronger effect = lower value 0.994 | locus YKR001C, strain vps1, stronger effect = lower value 0.994 | locus YKR026C, strain gcn3, stronger effect = lower value 0.995 | locus YKR091W, strain srl3, stronger effect = lower value 0.997 | locus YLL001W, strain dnm1, stronger effect = lower value 1.01 | locus YLL026W, stronger effect = lower value 1 | locus YLL041C, strain sdh2, stronger effect = lower value 1.01 | locus YLR027C, strain aat2, stronger effect = lower value 1.01 | locus YLR039C, strain RIC1, stronger effect = lower value 1.08 | locus YLR058C, strain SHM2, stronger effect = lower value 0.996 | locus YLR102C, strain apc9, stronger effect = lower value 0.992 | locus YLR113W, strain HOG1, stronger effect = lower value 1.07 | locus YLR221C, strain rsa3, stronger effect = lower value 0.99 | locus YLR258W, strain gsy2, stronger effect = lower value 1 | locus YLR262C, strain YPT6 (second series), stronger effect = lower value 1.03 | locus YLR262C, strain YPT6, stronger effect = lower value 1.06 | locus YLR268W, strain sec22, stronger effect = lower value 1.01 | locus YLR320W, strain mms22, stronger effect = lower value 0.987 | locus YLR330W, strain CHS5, stronger effect = lower value 0.995 | locus YLR342W, strain FKS1 (second series), stronger effect = lower value 1 | locus YLR342W, strain FKS1, stronger effect = lower value 0.999 | locus YLR357W, strain rsc2, stronger effect = lower value 0.959 | locus YLR370C, strain arc18, stronger effect = lower value 1.03 | locus YLR371W, strain rom2, stronger effect = lower value 0.997 | locus YLR384C, strain iki3, stronger effect = lower value 0.99 | locus YLR418C, strain cdc73, stronger effect = lower value 0.998 | locus YML016C, strain PPZ1, stronger effect = lower value 0.99 | locus YML032C, strain rad52, stronger effect = lower value 1 | locus YML120C, strain ndi1, stronger effect = lower value 1.01 | locus YML124C, strain tub3, stronger effect = lower value 0.997 | locus YMR058W, strain fet3, stronger effect = lower value 1.01 | locus YMR078C, strain ctf18, stronger effect = lower value 0.977 | locus YMR125W, strain sto1, stronger effect = lower value 0.994 | locus YMR129W, stronger effect = lower value 1 | locus YMR205C, strain PFK2, stronger effect = lower value 1.01 | locus YMR223W, strain ubp8, stronger effect = lower value 1.01 | locus YMR231W, strain pep5, stronger effect = lower value 0.994 | locus YMR263W, strain SAP30, stronger effect = lower value 1.01 | locus YMR307W, strain GAS1, stronger effect = lower value 0.939 | locus YNL067W, strain RPL9B, stronger effect = lower value 1.04 | locus YNL071W, strain lat1, stronger effect = lower value 1.01 | locus YNL153C, strain GIM3, stronger effect = lower value 1.04 | locus YNL183C, strain NPR1, stronger effect = lower value 0.995 | locus YNL209W, strain ssb2, stronger effect = lower value 1.01 | locus YNL233W, strain BNI4, stronger effect = lower value 1.03 | locus YNL248C, strain rpa49, stronger effect = lower value 0.903 | locus YNL250W, strain rad50, stronger effect = lower value 0.981 | locus YNL271C, strain bni1, stronger effect = lower value 0.984 | locus YNL298W, strain CLA4, stronger effect = lower value 0.979 | locus YNL307C, strain MCK1, stronger effect = lower value 0.99 | locus YNL322C, strain KRE1 (second series), stronger effect = lower value 1.01 | locus YNL322C, strain KRE1, stronger effect = lower value 0.998 | locus YNR049C, strain mso1, stronger effect = lower value 1.02 | locus YNR052C, strain pop2, stronger effect = lower value 0.985 | locus YOL006C, strain TOP1, stronger effect = lower value 1.11 | locus YOL012C, strain htz1 0.738 | locus YOL147C, strain pex11, stronger effect = lower value 0.993 | locus YOR001W, strain rrp6, stronger effect = lower value 0.971 | locus YOR061W, strain CKA2, stronger effect = lower value 0.993 | locus YOR069W, strain VPS5, stronger effect = lower value 0.989 | locus YOR070C, strain gyp1, stronger effect = lower value 1 | locus YOR080W, strain dia2, stronger effect = lower value 0.994 | locus YOR083W, strain WHI5, stronger effect = lower value 1.01 | locus YOR106W, strain vam3, stronger effect = lower value 1.03 | locus YOR136W, strain idh2, stronger effect = lower value 0.985 | locus YOR144C, strain elg1, stronger effect = lower value 0.999 | locus YOR184W, strain ser1, stronger effect = lower value 1.03 | locus YOR231W, strain MKK1, stronger effect = lower value 0.994 | locus YOR265W, strain rbl2, stronger effect = lower value 1.02 | locus YOR270C, strain vph1, stronger effect = lower value 0.995 | locus YOR290C, strain snf2, stronger effect = lower value 0.997 | locus YOR316C, strain cot1, stronger effect = lower value 0.996 | locus YPL051W, strain arl3, stronger effect = lower value 1.01 | locus YPL078C, strain atp4, stronger effect = lower value 1.03 | locus YPL106C, strain sse1, stronger effect = lower value 0.987 | locus YPL240C, strain hsp82, stronger effect = lower value 0.999 | locus YPL241C, strain CIN2, stronger effect = lower value 0.996 | locus YPL256C, strain CLN2, stronger effect = lower value 0.997 | locus YPR119W, strain clb2, stronger effect = lower value 1 | locus YPR141C, strain kar3, stronger effect = lower value 0.991 | locus YPR163C, strain tif3, stronger effect = lower value 0.992 | locus YPR167C, strain met16, stronger effect = lower value 0.995 | strain wtn01, stronger effect = lower value 0.991
